Data from PubChem BioAssay AID1508608 (The Scripps Research Institute Molecular Screening Center, 2020).
The campaign covered roughly 2,300 compounds. About 20 (0.9%) were called active.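 Rule for the calls: active = mean activation across replicates above 26.72%, the hit cutoff set for this confirmation screen; inactive = the rest.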 Many of the other results were omitted from the sample, so actives are more common in it than they were.

target: G-protein coupled receptor 151 (Homo sapiens) (UniProt Q8TDV0); experiment: GPR151 agonism via beta-arrestin recruitment – cell-based, PathHunter beta-arrestin, luminescence, set 2, confirmation (AID 1508608); details: GPR151 PathHunter beta-arrestin cells, 90 min, at 11.2 µM, active compounds read high, 100% = signal from added EA reagent;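 note: 0% = plate median of compound wells and 100% = EA reagent high control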
Sequence (Q8TDV0 whole entry, looked up): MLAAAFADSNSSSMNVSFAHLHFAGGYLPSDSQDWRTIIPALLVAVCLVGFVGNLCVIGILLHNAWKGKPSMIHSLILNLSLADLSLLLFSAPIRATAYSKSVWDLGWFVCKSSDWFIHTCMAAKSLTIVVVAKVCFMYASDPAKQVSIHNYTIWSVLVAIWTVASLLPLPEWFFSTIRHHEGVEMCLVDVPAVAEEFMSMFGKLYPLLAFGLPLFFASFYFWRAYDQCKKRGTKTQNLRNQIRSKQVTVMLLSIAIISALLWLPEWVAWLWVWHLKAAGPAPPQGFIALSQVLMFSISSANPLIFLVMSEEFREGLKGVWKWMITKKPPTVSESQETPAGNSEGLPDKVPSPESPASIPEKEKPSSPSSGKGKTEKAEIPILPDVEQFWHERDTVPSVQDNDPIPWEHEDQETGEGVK

Compound | activation
O=[N+]([O-])c1ccc2nc(SCc3ccc(I)cc3)sc2c1 | 3.08% (inactive)
COC(=O)C1(C(F)(F)F)N=C2C=C(C)C=CN2C(c2ccc(C)cc2)=N1 (stereo unspecified) | 3.12% (inactive)
NC(=O)C1CCN(S(=O)(=O)c2ccc3c(c2)OCC(=O)N3)CC1 | -1.83% (inactive)
CC1=NN(c2ccccc2)C(=O)/C1=C\c1ccc([N+](=O)[O-])cc1 | -3.53% (inactive)
CC[C@@H](C(=O)C(C)[C@@H](O)[C@H](C)CCc1ccc(C)c(O)c1C(=O)O)C1OC(CC)(C2CC[C@](O)(CC)[C@H](C)O2)C[C@@H]1C (stereo partly specified) | 83.1% (active)
CCN(CC)CCNC(=O)CNC(=O)c1nn(-c2ccc(OC)cc2OC)c(=O)c2ccccc12 | -4.28% (inactive)
Cc1ccc(-c2cc(=O)c3cc(Cl)ccc3o2)cc1 | -6.67% (inactive)
CCC(=O)N1CCc2cc(S(=O)(=O)Nc3cccc(C)c3)ccc21 | -1.7% (inactive)
CSc1ncc(Cl)c(C(=O)Nc2nc3ccc(S(C)(=O)=O)cc3s2)n1 | -3.08% (inactive)
O=C(Cn1ncc2c(=O)oc3ccccc3c21)Nc1nc2ccccc2s1 | -0.55% (inactive)
O=C(c1ccco1)N1CCN(C(=O)C2(S(=O)(=O)c3ccc(Cl)cc3)CC2)CC1 | 4.46% (inactive)
COc1ccc(-c2onc(C(F)(F)F)c2-c2ccc(Cl)cc2)c(O)c1 | 0.9% (inactive)
Cc1ccc2c(c1)NC(C)(C)c1ssc(=Nc3ccc(S(=O)(=O)Nc4nccc(C)n4)cc3)c1-2 | 6.63% (inactive)
COc1ccc(/C=C\C23N(Cc4ccccc4)C(=O)CN2c2ccccc2C3(C)C)cc1 (stereo unspecified) | -0.33% (inactive)
CCOC(=O)c1cnc2c(OC)cccc2c1NC1CCCCCC1 | 18.4% (inactive)
CC(=O)NCC(=O)N1CCC(c2nc(-c3ccncc3)ncc2-c2cccc(C)c2)CC1 | 0.35% (inactive)
O=C(Nc1cc(Cl)ccc1Cl)c1ccccc1O | 26.9% (active)
Cc1ccc(S(=O)(=O)c2cc3cc([N+](=O)[O-])ccc3oc2=O)cc1C | -3.29% (inactive)
COc1ccc(-c2nc(Nc3ccccc3F)c3ccccc3n2)cc1OC | 8.64% (inactive)
CNS(=O)(=O)c1cc(-c2nnc(NCc3nc4ccccc4[nH]3)c3ccccc23)ccc1C | 0.28% (inactive)
COc1ccc(S(=O)(=O)NC(N)=NCCc2ccccc2OC)cc1 | 0.59% (inactive)
COc1ccc(CCNC(=O)/C=C\C(=O)O)cc1OC | 1.57% (inactive)
O=C(NCCCN1CCCC1)C(=O)Nc1ccc2nc3n(c(=O)c2c1)CCCCC3 | -2.06% (inactive)
O=C(c1ccccc1)c1cc2cc(Cl)ccc2oc1=O | 1.99% (inactive)
Cc1ccc([N+](=O)[O-])cc1NC(=O)C1C2/C=C\CCCCC21 (stereo unspecified) | 0.67% (inactive)
Cc1cc2c(cc1S(=O)(=O)N1CCN(C3CCCCC3)CC1)OCC(=O)N2 | -3.55% (inactive)
